Reference: PubChem BioAssay (NCATS)
Inconclusive results are not listed. A call without a number means that no potency is given here. Active and inactive are the calls of the source. Calls follow the shape of the dose curve; as a rule, active = well fitted curve in the direction sought with a large enough effect; inconclusive = small, poorly fitted or top-dose-only effect, or another doubt; inactive = no such curve, though single readings can be large; an effect the other way counts as inactive or inconclusive.

Assays:
C33A = assay: Primary qHTS to identify gynecologic anti-cancer compounds using libraries of approved drugs and bioactive compounds (AID 1345084); conditions: Gynecologic cancer cell panel viability, ATPlite luminescence, 48 h; series mostly up to 57.5 µM; also: nearly all actives have a fitted effect of over 55% in size
Procedure, shortened: (§1)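 In this quantitative HTS, cell killing is estimated from loss of ATP-dependent luciferase light. Cells see five compound concentrations over a 48 h exposure.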

CAOV3 = assay: as above; conditions: Gynecologic cancer cell panel viability, ATPlite luminescence, 48 h; series mostly up to 57.5 µM
Procedure, shortened: as §1

CASKI = assay: as above; conditions: Gynecologic cancer cell panel viability, ATPlite luminescence, 48 h; series mostly up to 57.5 µM
Procedure, shortened: as §1

Es-2 = assay: as above; conditions: Gynecologic cancer cell panel viability, ATPlite luminescence, 48 h; series mostly up to 57.5 µM
Procedure, shortened: as §1

HeLa = assay: as above; conditions: Gynecologic cancer cell panel viability, ATPlite luminescence, 48 h; series mostly up to 57.5 µM
Procedure, shortened: as §1

Hek293T = assay: as above; conditions: Gynecologic cancer cell panel viability, ATPlite luminescence, 48 h, control line for the selectivity index; series mostly up to 57.5 µM
Procedure, shortened: as §1

JEG-3 = assay: as above; conditions: Gynecologic cancer cell panel viability, ATPlite luminescence, 48 h; series mostly up to 57.5 µM
Procedure, shortened: as §1

OV90 = assay: as above; conditions: Gynecologic cancer cell panel viability, ATPlite luminescence, 48 h; series mostly up to 57.5 µM
Procedure, shortened: as §1

WaGa = assay: qHTS assay to identify novel small-molecules to repurpose for Merkel cell carcinoma treatment (AID 1296009); conditions: MCC and control cell lines, CellTiter-Glo viability, 72 h; series mostly up to 46 µM; also: nearly all actives have a fitted effect of over 60% in size
Procedure, shortened: (§2)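 Viability readout: ATP luminescence (CellTiter-Glo) after 72 hr drug exposure at 37 degree celsius. Dose-response format was 8 points for NPC and 11 points for MIPE; data normalized to in-plate controls.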

UISO = assay: as above; conditions: MCC and control cell lines, CellTiter-Glo viability, 72 h; series mostly up to 46 µM
Procedure, shortened: as §2
Potency is read from the fitted curve at half-maximal effect.

Compound | Potency (C33A) | Potency (CAOV3) | Potency (CASKI) | Potency (Es-2) | Potency (HeLa) | Potency (Hek293T) | Potency (JEG-3) | Potency (OV90) | Potency (WaGa) | Potency (UISO)
CNC(C)Cc1ccc2c(c1)OCO2 (centres undefined) | inactive | inactive | inactive | inactive | inactive | inactive | inactive | inactive |  | 
CN(C)CCc1c[nH]c2cccc(O)c12 | inactive | inactive | inactive | inactive | inactive | inactive | inactive | inactive |  | 
CCCN(CCC)CCc1c[nH]c2ccccc12 | inactive | inactive | inactive | inactive | inactive | inactive | inactive |  | inactive | 
C[C@]12Cc3nonc3C[C@@H]1CC[C@@H]1[C@@H]2CC[C@@]2(C)[C@H]1CC[C@]2(C)O | inactive | inactive | inactive | inactive | 2.82 µM (active) | inactive | inactive | inactive | 18.8 µM (active) | 
Clc1ccc(C(OCCN2CCCCC2)c2ccccc2)cc1 (centres undefined) | inactive |  | inactive | inactive | inactive | inactive | inactive |  |  | 
C[C@@H]1CC[C@H]2[C@@H](C)C(=O)O[C@@H]3O[C@@]4(C)CC[C@@H]1[C@]32OO4 | inactive | inactive | inactive | inactive | inactive | inactive | inactive | inactive | inactive | 
CN(C)CCc1c[nH]c2ccc(O)cc12 | inactive |  | inactive | inactive | inactive | inactive | inactive | inactive |  | 53.4 µM (active)
c1ccc2c(c1)Sc1ccccc1N2CC1CN2CCC1CC2 (centres undefined) |  |  |  | 35.5 µM (active) |  | 31.6 µM (active) |  | 28.2 µM (active) |  | 26.6 µM (active)
COc1ccc2c(C(=O)c3ccc(Cl)cc3)c(C)n(CC(=O)O)c2c1 | inactive | inactive | inactive |  |  | inactive | inactive | inactive |  | 26.6 µM (active)
CCC(OC(C)=O)C(CC(C)NC)(c1ccccc1)c1ccccc1 (centres undefined) |  | 39.8 µM (active) |  |  | 31.6 µM (active) |  |  |  |  | 49.1 µM (active)
CCO[C@H]1O[C@@H]2OC3(C)CC[C@H]4[C@H](C)CC[C@@H]([C@H]1C)[C@@]24OO3 | inactive | inactive | inactive | inactive | inactive |  | inactive | inactive | 18.8 µM (active) | 
C#C[C@]1(O)CC[C@H]2[C@@H]3CCC4=CC(=O)CCC4=C3C=C[C@@]21CC | inactive | inactive | inactive | inactive | inactive | inactive | inactive | inactive |  | 
COc1cc(CC(C)N)c(OC)cc1Br (centres undefined) |  | inactive |  | inactive | 25.1 µM (active) |  | inactive | inactive | 50.4 µM (active) | 
CCC(=O)C(CCN(C)C)(c1ccccc1)c1ccccc1 | inactive | inactive | inactive | inactive | inactive | inactive | inactive | inactive |  | inactive
CC(=O)OC1(c2ccccc2)CCN(CCc2ccccc2)CC1 | inactive |  |  | inactive | inactive | inactive | inactive |  |  | 24.8 µM (active)
CC1Sc2c(C(=O)O)c(=O)c3cc(F)c(N4CCNCC4)cc3n21 (centres undefined) | inactive | inactive | inactive | inactive | inactive | inactive | inactive | inactive |  | inactive
C[C@]12C=CC(=O)C=C1CC[C@@H]1[C@@H]2CC[C@@]2(C)[C@H]1CC[C@]2(C)O | inactive |  | inactive | inactive | inactive | inactive | inactive | inactive |  | 
C=CC[C@]1(O)CC[C@H]2[C@@H]3CCC4=CC(=O)CCC4=C3C=C[C@@]21C |  | inactive | inactive | inactive | inactive | inactive | inactive |  |  | inactive
Cc1cccc(Cc2cnc[nH]2)c1C | inactive | inactive | inactive | inactive | inactive | inactive | inactive | inactive | inactive | 
C[C@]12CC[C@H](O)CC1=CC[C@@H]1[C@@H]2CC[C@]2(C)C(=O)CC[C@@H]12 | inactive | inactive | inactive | inactive | 14.1 µM (active) | inactive | inactive | inactive |  | 

Compound | Potency (C33A) | Potency (CAOV3) | Potency (CASKI) | Potency (Es-2) | Potency (HeLa) | Potency (Hek293T) | Potency (JEG-3) | Potency (OV90) | Potency (WaGa) | Potency (UISO)
C[C@H](CN1CCOCC1)C(C(=O)N1CCCC1)(c1ccccc1)c1ccccc1 | inactive | inactive | inactive | inactive | inactive | inactive | inactive |  |  | 
O=C(O)CCCCCCNC1c2ccccc2CCc2ccccc21 | inactive | inactive | inactive | inactive | inactive | inactive | inactive | inactive | inactive | 
CC[C@]1(O)CC[C@H]2[C@@H]3CCC4=CCCC[C@@H]4[C@H]3CC[C@@]21C |  |  | inactive |  |  |  | inactive |  | inactive | 
CC[C@H]1C[C@@H]2C[C@H]3c4[nH]c5ccc(OC)cc5c4CCN(C2)[C@@H]13 | inactive | inactive | inactive | inactive | inactive | inactive | inactive | 31.6 µM (active) | 42.4 µM (active) | 
NC1(c2ccccc2)CCCCC1 |  | inactive | inactive | inactive |  | inactive | inactive | inactive |  | inactive
CCOC(=O)C1(c2ccccc2)CCN(CCc2ccc(N)cc2)CC1 | inactive | inactive | inactive | inactive | inactive | inactive | inactive | inactive | inactive | 
Clc1ccc(CSC(Cn2ccnc2)c2ccc(Cl)cc2Cl)cc1 (centres undefined) |  |  | inactive | inactive | inactive |  | inactive |  |  | 26.6 µM (active)
CNC(=O)Oc1cccc2ccccc12 | inactive | inactive | inactive | inactive | inactive | inactive | inactive |  |  | 
O=C(CCl)c1ccc(Cl)cc1Cl | inactive | inactive | inactive | inactive | inactive | inactive | inactive | inactive |  | inactive
CC(C)=C[C@@H]1[C@@H](C(=O)OCc2coc(Cc3ccccc3)c2)C1(C)C | inactive | inactive | inactive | inactive | inactive | inactive | inactive | inactive |  | inactive
CC(CC(C#N)(c1ccccc1)c1ccccc1)N(C)C (centres undefined) | inactive | inactive | inactive | inactive | inactive | inactive | inactive |  | 43.3 µM (active) | 
Clc1ccc(CO/N=C(\Cn2ccnc2)c2ccc(Cl)cc2Cl)c(Cl)c1 | inactive | inactive | inactive | inactive | inactive | inactive | inactive |  |  | 
N#Cc1nn(-c2c(Cl)cc(C(F)(F)F)cc2Cl)c(N)c1S(=O)C(F)(F)F (centres undefined) | inactive | inactive | inactive | inactive | inactive |  | inactive | inactive |  | 
Nc1ccc(Cl)cc1C(=O)c1ccccc1F | inactive | inactive | inactive | inactive | inactive | inactive | inactive | inactive | inactive | 
ClCCCN1CCN(c2cccc(Cl)c2)CC1 | inactive | inactive | inactive | inactive | inactive | inactive | inactive | inactive |  | inactive
Cc1nnc2n1-c1sc(CCc3ccc(CC(C)C)cc3)cc1C(c1ccccc1Cl)=NC2C (centres undefined) |  |  | inactive |  |  |  | inactive |  |  | 16.8 µM (active)
CC[C@H](O)C(C[C@H](C)N(C)C)(c1ccccc1)c1ccccc1 | inactive |  |  | inactive | inactive | inactive | inactive |  |  | 
C=CCOC(Cn1ccnc1)c1ccc(Cl)cc1Cl (centres undefined) | inactive | inactive | inactive | inactive |  | inactive | inactive |  | inactive | 
CCc1cc(OC)c(C[C@H](C)N)cc1OC | inactive | inactive | inactive | inactive | inactive | inactive | inactive |  | inactive | 
